Source: paper PMC5540273 (PLoS ONE, 2017)
“And” between values parts separate entries of the source, which are not always exact repeats. Equal entries are not always repeated. Where two headings read alike, the source gives them in different places.

Key:
PKMYT1 = conditions: concentration: 1 μM, replicates: in singlicate, n = 1
PKN1 = conditions: concentration: 1 μM, replicates: in singlicate, n = 1
PKN2 = conditions: concentration: 1 μM, replicates: in singlicate, n = 1
PLK1 = conditions: concentration: 1 μM, replicates: in singlicate, n = 1
PLK2 = conditions: concentration: 1 μM, replicates: in singlicate, n = 1
PLK3 = conditions: concentration: 1 μM, replicates: in singlicate; n = 1
PLK4 = conditions: concentration: 1 μM, replicates: in singlicate, n = 1
PRKCD = conditions: concentration: 1 μM, replicates: in singlicate, n = 1
PRKCE = conditions: concentration: 1 μM, replicates: in singlicate, n = 1
PRKCH = conditions: concentration: 1 μM, replicates: in singlicate, n = 1
PRKCI = conditions: concentration: 1 μM, replicates: in singlicate, n = 1
PRKCQ = conditions: concentration: 1 μM, replicates: in singlicate, n = 1
PRKD1 = conditions: concentration: 1 μM, replicates: in singlicate, n = 1
PRKD2 = conditions: concentration: 1 μM, replicates: in singlicate, n = 1
PRKD3 = conditions: concentration: 1 μM, replicates: in singlicate, n = 1
PRKG1 = conditions: concentration: 1 μM, replicates: in singlicate, n = 1
PRKG2 = conditions: concentration: 1 μM, replicates: in singlicate, n = 1
PRKR = test system: T1, PRKR; conditions: concentration: 1 μM, replicates: in singlicate, n = 1
T1 construct: gene EIF2AK2

PRKX = conditions: concentration: 1 μM, replicates: in singlicate, n = 1
PRP4 = conditions: concentration: 1 μM, replicates: in singlicate, n = 1
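Note: KINOMEscan kinase panel screen.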

## Cc1cccc(-c2nc(-c3ccc(S(C)(=O)=O)cc3)sc2-c2ccncc2)c1
PKMYT1
  %Inh: 20%
PKN1
  %Inh: 17%
PKN2
  %Inh: 0%
PLK1
  %Inh: 0%
PLK2
  %Inh: 8%
PLK3
  %Inh: 6%
PLK4
  %Inh: 10%
PRKCD
  %Inh: 24%
PRKCE
  %Inh: 7%
PRKCH
  %Inh: 10%
PRKCI
  %Inh: 0%
PRKCQ
  %Inh: 9%
PRKD1
  %Inh: 0%
PRKD2
  %Inh: 0%
PRKD3
  %Inh: 0%
PRKG1
  %Inh: 0%
PRKG2
  %Inh: 0%
PRKR
  %Inh: 2%
PRKX
  %Inh: 1%
PRP4
  %Inh: 6%

## O=c1cc(N2CCOCC2)nc2n(Cc3cccc(C(F)(F)F)c3)ccn12 [GSK2297543]
PKMYT1
  %Inh: 0%
PKN1
  %Inh: 29%
PKN2
  %Inh: 5%
PLK1
  %Inh: 3%
PLK2
  %Inh: 0%
PLK3
  %Inh: 0%
PLK4
  %Inh: 0%
PRKCD
  %Inh: 8%
PRKCE
  %Inh: 0%
PRKCH
  %Inh: 9%
PRKCI
  %Inh: 4%
PRKCQ
  %Inh: 8%
PRKD1
  %Inh: 0%
PRKD2
  %Inh: 1%
PRKD3
  %Inh: 0%
PRKG1
  %Inh: 27%
PRKG2
  %Inh: 0%
PRKR
  %Inh: 8%
PRKX
  %Inh: 0%
PRP4
  %Inh: 22%

## NCCNS(=O)(=O)c1ccc(-c2ccnc3[nH]ccc23)cc1 [GSK977617]
PKMYT1; 1 µM
  %Inh: 5% and 0%
PKN1; 1 µM
  %Inh: 44% and 19%
PKN2; 1 µM
  %Inh: 66% and 50%
PLK1; 1 µM
  %Inh: 6% and 2%
PLK2; 1 µM
  %Inh: 10% and 0%
PLK3
  %Inh: 0%
PLK4; 1 µM
  %Inh: 26% and 24%
PRKCD; 1 µM
  %Inh: 97.7% and 95.2%
PRKCE; 1 µM
  %Inh: 96.8% and 68%
PRKCH; 1 µM
  %Inh: 95% and 91%
PRKCI; 1 µM
  %Inh: 56% and 47%
PRKCQ; 1 µM
  %Inh: 86% and 70%
PRKD1; 1 µM
  %Inh: 49% and 33%
PRKD2; 1 µM
  %Inh: 51% and 23%
PRKD3; 1 µM
  %Inh: 45% and 33%
PRKG1; 1 µM
  %Inh: 97.6% and 96.7%
PRKG2; 1 µM
  %Inh: 98.6% and 98%
PRKR; 1 µM
  %Inh: 52% and 42%
PRKX; 1 µM
  %Inh: 94.7% and 92.2%
PRP4; 1 µM
  %Inh: 28% and 20%

## O=c1cc(N2CCOCC2)nc2n(Cc3cccc4ccccc34)ccn12 [GSK2333389]
PKMYT1
  %Inh: 4%
PKN1
  %Inh: 15%
PKN2
  %Inh: 0%
PLK1
  %Inh: 0%
PLK2
  %Inh: 0%
PLK3
  %Inh: 0%
PLK4
  %Inh: 0%
PRKCD
  %Inh: 0%
PRKCE
  %Inh: 0%
PRKCH
  %Inh: 0%
PRKCI
  %Inh: 7%
PRKCQ
  %Inh: 0%
PRKD1
  %Inh: 0%
PRKD2
  %Inh: 0%
PRKD3
  %Inh: 23%
PRKG1
  %Inh: 10%
PRKG2
  %Inh: 0%
PRKR
  %Inh: 0%
PRKX
  %Inh: 26%
PRP4
  %Inh: 2%
